Laboratory results as given in PubChem BioAssay AID2528 (National Center for Advancing Translational Sciences (NCATS), 2010).
Where “and” joins values, the source holds several entries; their conditions need not be identical. Equal values may be shown once. Among all 350,000 compounds or so, about 700 (0.2%) were called active. Calls follow the shape of the dose curve; as a rule, active = well fitted inhibition curve with a large enough effect; inconclusive = small, poorly fitted or top-dose-only effect; inactive = flat fitted curve, though single readings scatter. The full list was thinned out, with actives kept by preference. Bridge positions count the residues as written; N and C are the ends. Peptide text beside a SMILES is read from it.

Target: RecQ-like DNA helicase BLM (Homo sapiens) (UniProt P54132)
Assay: qHTS Assay for Inhibitors of Bloom's syndrome helicase (BLM); also: nearly all actives have a fitted effect of over 35% in size
Details: recombinant BLM DNA unwinding, fluorescence dequenching; series mostly up to 56.1 µM; activity change, negative = inhibition: at the top concentration
Text: Survival of cells and the faithful propagation of the genome depend on elaborate mechanisms of detecting and repairing DNA damage. Treatment of advanced cancer relies on radiation therapy or chemotherapy, which kill cancer cells by causing extensive DNA damage. It is often found, that cancer cells develop resistance to therapy through enhanced activity of DNA repair functions; this has led to an increased interest in developing drugs that interfere with DNA repair, which could sensitize cancer cells to conventional therapy.
This validation qHTS assay pertains to human BLM, which is important in resolving abnormal DNA structures formed during replication or homologous recombination. Shutting down the expression of BLM leads to chromosomal instability and higher radiation sensitivity in cultured cells.
The validation assay was a fluorescence quenching based kinetic qHTS for BLM Helicase DNA unwinding. The activity was measured as ATP-dependent separation of a 20-bp DNA duplex extended by 30-nt single-stranded tails (forked duplex). The forked DNA substrate was tagged with rhodamine fluorophore (carboxytetramethyl rhodamine, TAMRA) and BHQ-2 (Black Hole Quencher 2) dark quencher. Strand separation results in an increase in the fluorescence of TAMRA (excitation 525 nm, emission 598 nm). This substrate construct operates in a red-shifted region where very few compound library members have been noted to fluoresce (PubChem AIDs 593 and 594). An additional feature of the assay is the inclusion of 2.5 ug/ml poly (dIdC), to reduce interference by compounds such as DNA intercalators, a major source of false inhibitors.
Ian Hickson, University of Oxford
Opher Gileadi, Structural Genomics Consortium, University of Oxford
Screening Center PI: Austin, C.P.
Screening Center: NIH Chemical Genomics Center [NCGC]
Three uL of reaction buffer (25 mM Tris-HCl (pH 8.0), 5 mM NaCl, 2 mM MgCl2, 1mM DTT, 0.01% Tween- 20, and 2.5 ug/ml poly(dI-dC), including enzyme (50 nM BLM), were dispensed into a 1536-well Greiner black assay plate via solenoid-valve based nanoliter dispensers. Compounds (23 nl each in columns 5-48) and control (23 nl each in column 2 as dose-response) were transferred via a Kalypsys pintool equipped with a 1536-pin array. The plates were incubated for 15 min at room temperature, and then 1 ul of substrates (200 nM DNA and 2 mM ATP, final concentrations) was added to start the reaction. The plate was transferred into a ViewLux high-throughput CCD imager where the reaction progress was measured in a discontinuous kinetic mode (two reads spaced 2 hours apart, with intermediate room temperature incubation of the covered assay plate) by using standard red-fluorescence optics (excitation filter 525 nm, emission filter 598 nm). Enzyme-free and vehicle (DMSO) controls were included for signal normalization.
Potency is read from the fitted curve at half-maximal effect.

Chain of RecQ-like DNA helicase BLM (Homo sapiens) (P54132 whole entry, looked up): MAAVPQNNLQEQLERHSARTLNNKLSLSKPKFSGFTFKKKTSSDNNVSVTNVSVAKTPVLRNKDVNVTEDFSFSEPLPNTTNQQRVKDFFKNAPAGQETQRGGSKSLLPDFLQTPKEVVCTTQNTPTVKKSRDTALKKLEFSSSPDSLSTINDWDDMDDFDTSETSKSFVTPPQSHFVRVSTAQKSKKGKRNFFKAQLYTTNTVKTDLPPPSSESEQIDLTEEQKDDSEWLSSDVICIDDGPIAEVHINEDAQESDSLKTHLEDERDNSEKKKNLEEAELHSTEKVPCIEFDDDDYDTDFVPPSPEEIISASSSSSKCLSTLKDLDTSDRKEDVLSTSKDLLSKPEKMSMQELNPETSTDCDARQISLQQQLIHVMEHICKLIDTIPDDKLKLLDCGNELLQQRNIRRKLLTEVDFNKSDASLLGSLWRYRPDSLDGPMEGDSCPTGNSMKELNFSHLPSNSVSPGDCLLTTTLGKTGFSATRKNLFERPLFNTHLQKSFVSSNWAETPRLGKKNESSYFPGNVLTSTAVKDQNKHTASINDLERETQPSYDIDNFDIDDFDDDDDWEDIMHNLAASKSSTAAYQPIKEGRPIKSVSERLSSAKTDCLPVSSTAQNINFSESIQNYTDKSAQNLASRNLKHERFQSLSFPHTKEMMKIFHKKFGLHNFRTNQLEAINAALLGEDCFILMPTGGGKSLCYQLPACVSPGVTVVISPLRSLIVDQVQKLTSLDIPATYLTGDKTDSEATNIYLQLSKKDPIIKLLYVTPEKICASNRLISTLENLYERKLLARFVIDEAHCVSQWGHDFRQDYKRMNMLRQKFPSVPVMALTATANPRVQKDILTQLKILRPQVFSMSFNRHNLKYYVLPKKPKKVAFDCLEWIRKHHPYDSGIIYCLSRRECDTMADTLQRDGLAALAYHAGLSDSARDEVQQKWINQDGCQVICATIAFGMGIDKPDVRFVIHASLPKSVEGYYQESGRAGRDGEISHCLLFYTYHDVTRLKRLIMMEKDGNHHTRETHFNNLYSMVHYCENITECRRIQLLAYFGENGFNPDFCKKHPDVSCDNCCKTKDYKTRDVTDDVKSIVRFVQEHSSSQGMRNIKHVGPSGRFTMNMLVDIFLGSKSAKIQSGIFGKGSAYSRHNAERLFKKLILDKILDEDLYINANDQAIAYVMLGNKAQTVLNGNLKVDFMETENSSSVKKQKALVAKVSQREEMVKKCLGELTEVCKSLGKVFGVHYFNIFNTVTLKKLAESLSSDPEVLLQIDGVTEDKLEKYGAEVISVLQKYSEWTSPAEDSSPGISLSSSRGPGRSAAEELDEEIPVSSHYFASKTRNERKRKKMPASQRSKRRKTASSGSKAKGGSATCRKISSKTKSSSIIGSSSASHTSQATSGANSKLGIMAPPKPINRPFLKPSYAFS

Row | SMILES | activity change, negative = inhibition | Potency
1 | O=C(c1cc(-c2ccc(Cl)cc2)on1)N1CCN(c2ccccc2)CC1 | -2.16% (inactive) | 
2 | CC(C)CN1CCc2nc(-c3ccccc3)c3c(c2C1)COC(C)C3 (centres undefined) | -4.43% [at 12.4 µM] (inactive) | 
3 | CC1=C2[C@@H](O)[C@H]([C@@H](C)C(=O)NCCC(C)C)CC[C@@]2(C)C=CC1=O | -1.03% (inactive) | 
4 | CCOc1ccc(NC(=O)c2ncoc2-c2ccco2)cc1 | -4.8% (inactive) | 
5 | Nc1ccc2nc3c(=O)[nH]c(=S)[nH]c3nc2c1 |  | 2.82 µM (active)
6 | COc1ccc(NS(=O)(=O)c2cc3c4c(c2)CC(=O)N4CCC3)cc1Cl | 1.48% (inactive) | 
7 | c1ccc(CSc2nnc(-c3ccco3)c(-c3ccco3)n2)cc1 |  | 14.1 µM (active)
8 | O=C(O)C[C@@H]1NC(=O)[C@H](Cc2ccccc2)NC1=O | 0.405% (inactive) | 
9 | Cc1cc2nc(NC(=O)c3ccc(S(=O)(=O)N4CCOCC4)cc3)sc2cc1C | -6.29% (inactive) | 
10 | O=C(N/N=C/c1ccco1)c1ccc(NC(=O)C2CC2)cc1 | -5.07% (inactive) | 
11 | COC(=O)[C@@H]1CC2=CC(=O)CC[C@]2(C)[C@@]23O[C@@H]2C[C@@]2(C)[C@@H](CC[C@@]24CCC(=O)O4)[C@H]13 | 4.16% (inactive) | 
12 | COC(=O)C(C(=O)OC)[C@@H]1CCCC(=O)C1 | -7.4% [at 12.4 µM] (inactive) | 
13 | COC(=O)C1(C)C=CC2(CCCCC2)N1C(C)=O (centres undefined) | -1.29% (inactive) | 
14 | COC(=O)C1=C(C(=O)OC)[C@@H]2N(Cc3ccccc3)c3ccccc3[C@@]23C[C@@H](C(=O)OC)N(S(=O)(=O)c2ccc(C(F)(F)F)cc2)C3=N1 | 0.18% [at 12.4 µM] (inactive) | 
15 | Cc1noc(C)c1C(=O)NCCc1ccc(S(N)(=O)=O)cc1 | -0.714% (inactive) | 
16 | CC[C@]1([C@H]2O[C@@H]([C@@H]3O[C@](O)(CO)[C@@H](C)C[C@H]3C)C[C@H]2C)CC[C@@H]([C@]2(C)CC[C@@]3(C[C@@H](O)[C@@H](C)[C@@H]([C@H](C)[C@H](OC)[C@H](C)C(=O)O)O3)O2)O1 | 2.14% [at 21.4 µM] (inactive) | 
17 | CC1(C)N=C(SCc2ccccc2Cl)c2ccccc2N1 | -0.452% (inactive) | 
18 | N#CCCn1c(=O)c(-c2cc(F)cc(F)c2)nc2cnc(Oc3ccccc3)nc21 | -12.2% (inactive) | 
19 | CC/C=C\C/C=C\C/C=C\C/C=C\C/C=C\C/C=C\CCC(=O)NCCc1ccc(O)c(O)c1 | -0.801% (inactive) | 
20 | COC(=O)C1=C(C)N(Cc2ccccc2)C2=C3C(=O)N(c4ccccc4)C(=O)C3[C@@](O)(C(=O)OC)C(=O)N2C1c1ccccc1 (some centres undefined) | -3.25% [at 12.4 µM] (inactive) and -3.97% [at 12.4 µM] (inactive) | 
21 | COc1cccc(Nc2nc(N)c([N+](=O)[O-])c(NCc3ccco3)n2)c1 |  | 3.55 µM (active)
22 | CC1CC[C@@]23CCC4(C)[C@@]5(C)CCC6C(C)(C)C(O)CC[C@@]6(C)C5C=C[C@@]4(OC2=O)C3C1C (some centres undefined) | -0.263% (inactive) | 
23 | C=CCOC(=O)C(C(C)=O)C(NC(=O)OC)c1ccccc1 (centres undefined) | -4.39% [at 12.4 µM] (inactive) | 
24 | CN1CCCC1CCO[C@@](C)(c1ccccc1)c1ccc(Cl)cc1 (some centres undefined) | -0.377% (inactive) | 
25 | Clc1ccccc1CSc1nncn2c1cc1occc12 | -3.01% (inactive) | 

Row | SMILES | activity change, negative = inhibition | Potency
26 | C=C1C(=CC=C2CCC[C@@]3(C)[C@@H]2CC[C@H]3[C@H](C)CCCC(C)C)C[C@@H](O)C[C@@H]1O | -22.4% (inactive) | 
27 | CC(=O)Oc1c2c(c3c(c1CC=C(C)C)O[C@@]14C(=CC5CC1C(C)(C)OC4(C/C=C(\C)C(=O)O)C5=O)C3=O)OC(C)(CCC=C(C)C)C=C2 (some centres undefined) | -15.4% (inactive) | 
28 | C[C@@H](O)[C@@H]1NC(=O)[C@H](CCCCN)NC(=O)[C@H](Cc2c[nH]c3ccccc23)NC(=O)[C@H](Cc2ccccc2)NC(=O)[C@H](Cc2ccccc2)NC(=O)[C@H](CC(N)=O)NC(=O)[C@H](CCCCN)NC(=O)[C@@H](NC(=O)[C@@H]2CCCN2)CSSC[C@@H](C(=O)N[C@@H](CCCCN)C(=O)O)NC(=O)[C@H](CO)NC(=O)[C@H](CO)NC(=O)[C@H](Cc2ccccc2)NC1=O (H-PCKNFFWKTFSSCK-OH; disulfide 2-13) | 21.2% (inactive) | 
29 | COC(C)C(C(=O)OCC1=CCN2CC[C@H](O)[C@@H]12)C(C)C (some centres undefined) | 3% (inactive) | 
30 | C=C[C@](C)(O)CCC1C(=C)CCC2[C@@](C)(CO)CCC[C@@]12C (some centres undefined) | -2.39% (inactive) | 
31 | CC(=O)OCC1OC(C#Cc2ccccc2Cl)C=CC1OC(C)=O (centres undefined) | 2.5% [at 12.4 µM] (inactive) | 
32 | Nc1ncn(C2OC(CO)C(O)C2O)c(=O)n1 (centres undefined) | -5.76% (inactive) | 
33 | CCOC(=O)c1c(SCC(=O)Nc2cccc(C)c2C)nc(=O)[nH]c1C | -1.44% (inactive) | 
34 | COc1ccc(-c2nc3c(c4c2C[C@H](c2ccccc2)OC4)CN(C(=O)C2CC2)CC3)c(C)c1 | -3.76% [at 12.4 µM] (inactive) | 
35 | COc1ccc(NC(=O)COCc2cc(-c3ccco3)on2)cc1 | 0.68% (inactive) | 
36 | N[C@@H](C(=O)O)c1ccc(P(=O)(O)O)cc1 | 1.25% (inactive) | 
37 | COC(=O)[C@@]1(Cc2ccc(F)cc2)[C@@H]2[C@@H](CC(=O)[C@H]2CC(=O)C(=O)N2CCCC2)CN1C(=O)c1ccccc1 | -2.36% (inactive) | 
38 | CC(C)C(N)C(=O)OCCOCn1cnc2c(=O)[nH]c(N)nc21 (centres undefined) | -7.58% (inactive) | 
39 | COC1C[C@@H](O[C@@H]2C(C)C(=O)OC(C)C(C)C(O)C(C)C(=O)[C@@]3(CO3)CC(C)C(OC3OC(C)CC(N(C)C)C3O)C2C)OC(C)[C@@H]1O (some centres undefined) | -4.86% (inactive) | 
40 | C=C/C1=C/Cc2ccccc2[C@H](C[N+](=O)[O-])C(C(=O)OC)(C(=O)OC)C1 | 1.77% (inactive) | 
41 | COc1ccc(-c2nc3ccc(C(=O)NCc4ccc(C)cc4)cc3nc2-c2ccc(OC)cc2)cc1 | -3.72% (inactive) | 
42 | CNc1nc(Nc2ccc(C)c(Cl)c2)nc(N)c1[N+](=O)[O-] |  | inactive
43 | Cc1ccc(-c2ncc(Cl)cc2-c2ccc(S(C)(=O)=O)cc2)cn1 | 2.81% (inactive) | 
44 | CCCCS(=O)(=O)N1C2=NC(C(=O)OC)=C(C(=O)OC)[C@@H]3N(Cc4ccccc4)c4ccccc4[C@]23C[C@H]1C(=O)OC | -0.97% [at 12.4 µM] (inactive) | 
45 | O=C(O)c1cc(Cl)c(Cl)cc1C(=O)Nc1cccc2ncccc12 | -9.89% (inactive) | 
46 | Nc1nc2[nH]c(=O)c(=O)[nH]c2c(=O)[nH]1 | 5.91% (inactive) | 
47 | CCCNC(=O)c1c(N)n(-c2ccc(S(N)(=O)=O)cc2)c2nc3ccccc3nc12 |  | 20 µM (active)
48 | Cc1ccc(-c2cc(C(F)(F)F)c(C#N)c(SCC(=O)Nc3ccccc3)n2)cc1 | -0.785% (inactive) | 
49 | C#CCC(C(=O)OC)(C(=O)OC)C(C[N+](=O)[O-])c1ccccc1 (centres undefined) | 0.0811% [at 12.4 µM] (inactive) | 
